Results filed as inconclusive are left out. Where a call stands in place of a potency, no number is given. The source made the active and inactive calls. Unless noted, calls follow the shape of the dose curve; as a rule, active = well fitted curve in the direction sought with a large enough effect in the repeat runs; inconclusive = weak or mixed curves; inactive = no such curve, though single readings can be large; an effect the other way counts as inactive or inconclusive.
Legend:
[1] = qHTS assay to identify small molecule agonists of the estrogen receptor alpha (ER-alpha) signaling pathway in the presence of an antagonist - cell viability counter screen (AID 1259386);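 also: cells exposed to compounds for 22 h at 37 °C before the viability read; nearly all actives have a fitted effect of over 30% in size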; also: potency is read from the fitted curve at half-maximal effect
Method in brief: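 Fluorescent CellTiter-Fluor viability signal from VM7Luc4E2 cells, with the reagent added during the final hour of a 22hr compound exposure at 37C in the presence of 10.0nM ICI-182,780.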

[2] = biological target: Progesterone receptor (Homo sapiens) (UniProt P06401); assay: qHTS assay to identify small molecule agonists of the progesterone receptor (PR) signaling pathway (AID 1346784; calls by dose curve; also: nearly all actives have a fitted effect of over 30% in size; also: potency is read from the fitted curve at half-maximal effect)
Method in brief: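 Agonist qHTS: compounds pinned onto 3,000 PR-UAS-bla HEK 293T cells per well in charcoal-stripped serum medium, 16hr at 37C, then beta-lactamase activity measured by LiveBLAzer FRET fluorescence after 2 hours at room temperature.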

[3] = qHTS assay to identify small molecule agonists of the progesterone receptor (PR) signaling pathway - cell viability counter screen (AID 1346799; calls by dose curve; also: nearly all actives have a fitted effect of over 45% in size; also: potency is read from the fitted curve at half-maximal effect)
Method in brief: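 Cytotoxicity measured by CellTiter-Glo luminescence (30 min, RT) in the same wells as the PR beta-lactamase agonist read. Those HEK293T cells had 16 h compound treatment at 37 C in 2% charcoal-stripped FBS medium.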

[4] = qHTS assay to identify small molecule antagonists of the TGF-beta/Smad signaling pathway - cell viability counter screen (AID 1346824); also: nearly all actives have a fitted effect of over 50% in size
Method in brief: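 Cytotoxicity counter-screen run in the same wells as the beta-lactamase Smad reporter read: CellTiter-Glo luminescence after 30 min at room temperature. HEK 293T SBE-bla cells had 5 hr compound exposure at 37 C with TGF-beta1 (0.25 ng/mL stock).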

[5] = qHTS assay to identify small molecule agonists of the TGF-beta/Smad signaling pathway (AID 1346859; active = well fitted activation curve with a large enough effect in the signal ratio in the repeat runs, not every such curve was filed as active; the % refers to the signal ratio; also: series mostly up to about 77 µM)
Method in brief: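 Fluorescence (ex 405 nm; em 460 and 530 nm) was read 2 h after LiveBLAzer FRET substrate at RT. The preceding compound treatment of overnight-plated SBE-bla HEK293T cells lasted 5 h at 37 C.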

[6] = qHTS assay to identify small molecule agonists of the TGF-beta/Smad signaling pathway - cell viability counter screen (AID 1346829); also: top concentration of the series differs between compounds; nearly all actives have a fitted effect of over 45% in size
Method in brief: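 Cytotoxicity counter screen: CellTiter-Glo luminescence (30 min, room temperature) measured in the SBE-bla HEK 293T reporter wells after 5 hr compound treatment at 37 C and the 2 hr substrate step.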

[7] = biological target: Progesterone receptor (Homo sapiens) (UniProt P06401); assay: qHTS assay to identify small molecule antagonists of the progesterone receptor (PR) signaling pathway (AID 1346795; active = well fitted inhibition curve with a large enough effect in the signal ratio in the repeat runs, not every such curve was filed as active; the % refers to the signal ratio; also: potency is read from the fitted curve at half-maximal effect)
Method in brief: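 Antagonist mode with agonist R5020 at 1 nM final and 16 hr incubation at 37C. Reporter was beta-lactamase driven by UAS in HEK293T (PR-UAS-bla), 2% charcoal-stripped serum; signal from LiveBLAzer FRET substrate, 2 hr at room temperature.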

[8] = qHTS assay to identify small molecule antagonists of the progesterone receptor (PR) signaling pathway - cell viability counter screen (AID 1346798); also: nearly all actives have a fitted effect of over 50% in size; also: potency is read from the fitted curve at half-maximal effect
Method in brief: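 Cytotoxicity read as CellTiter-Glo luminescence (30 min, room temperature) in the same wells as the beta-lactamase readout. HEK293T PR-UAS-bla cells in charcoal-stripped 2% FBS received compound and R5020, then 16 h at 37C, 5% CO2.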

[9] = biological target: Thyrotropin-releasing hormone receptor (Homo sapiens) (UniProt P34981); assay: qHTS assay to identify small molecule antagonists of the thyrotropin-releasing hormone receptor (TRHR) signaling pathway (AID 1346877; active = well fitted inhibition curve with a large enough effect in the repeat runs, not every such curve was filed as active; also: series mostly up to about 51 µM)
Method in brief: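 In this cell-based calcium flux format, HEK293 cells expressing TRHR received test compound for 5 min before the agonist TRH (1 nM final). Dye loading lasted 2 h at 37 °C.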

[10] = biological target: Thyrotropin-releasing hormone receptor (Homo sapiens) (UniProt P34981); assay: qHTS assay to identify small molecule agonists of the thyrotropin-releasing hormone receptor (TRHR) signaling pathway (AID 1346891; calls by dose curve; also: series mostly up to about 58 µM)
Method in brief: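 Agonist-mode intracellular calcium readout: kinetic fluorescence over 3 min at 1 s intervals after compound addition to TRHR-HEK293 cells (18 h seeded, 2 h dye-loaded at 37 C). Fifteen concentrations, triplicates.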

Chain of Thyrotropin-releasing hormone receptor (Homo sapiens) (P34981 whole entry, looked up): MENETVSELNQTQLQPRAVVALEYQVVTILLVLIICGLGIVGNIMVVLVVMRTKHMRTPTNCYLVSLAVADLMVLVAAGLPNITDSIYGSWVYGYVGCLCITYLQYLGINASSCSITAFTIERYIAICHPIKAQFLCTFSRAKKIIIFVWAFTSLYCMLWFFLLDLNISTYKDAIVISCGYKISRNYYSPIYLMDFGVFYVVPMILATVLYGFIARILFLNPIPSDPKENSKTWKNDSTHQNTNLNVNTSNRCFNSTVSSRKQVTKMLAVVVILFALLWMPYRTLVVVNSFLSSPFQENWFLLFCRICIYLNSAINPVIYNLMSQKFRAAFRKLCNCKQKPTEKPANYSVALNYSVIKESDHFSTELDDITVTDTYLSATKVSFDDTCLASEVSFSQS
Chain of Progesterone receptor (Homo sapiens) (P06401 whole entry, looked up): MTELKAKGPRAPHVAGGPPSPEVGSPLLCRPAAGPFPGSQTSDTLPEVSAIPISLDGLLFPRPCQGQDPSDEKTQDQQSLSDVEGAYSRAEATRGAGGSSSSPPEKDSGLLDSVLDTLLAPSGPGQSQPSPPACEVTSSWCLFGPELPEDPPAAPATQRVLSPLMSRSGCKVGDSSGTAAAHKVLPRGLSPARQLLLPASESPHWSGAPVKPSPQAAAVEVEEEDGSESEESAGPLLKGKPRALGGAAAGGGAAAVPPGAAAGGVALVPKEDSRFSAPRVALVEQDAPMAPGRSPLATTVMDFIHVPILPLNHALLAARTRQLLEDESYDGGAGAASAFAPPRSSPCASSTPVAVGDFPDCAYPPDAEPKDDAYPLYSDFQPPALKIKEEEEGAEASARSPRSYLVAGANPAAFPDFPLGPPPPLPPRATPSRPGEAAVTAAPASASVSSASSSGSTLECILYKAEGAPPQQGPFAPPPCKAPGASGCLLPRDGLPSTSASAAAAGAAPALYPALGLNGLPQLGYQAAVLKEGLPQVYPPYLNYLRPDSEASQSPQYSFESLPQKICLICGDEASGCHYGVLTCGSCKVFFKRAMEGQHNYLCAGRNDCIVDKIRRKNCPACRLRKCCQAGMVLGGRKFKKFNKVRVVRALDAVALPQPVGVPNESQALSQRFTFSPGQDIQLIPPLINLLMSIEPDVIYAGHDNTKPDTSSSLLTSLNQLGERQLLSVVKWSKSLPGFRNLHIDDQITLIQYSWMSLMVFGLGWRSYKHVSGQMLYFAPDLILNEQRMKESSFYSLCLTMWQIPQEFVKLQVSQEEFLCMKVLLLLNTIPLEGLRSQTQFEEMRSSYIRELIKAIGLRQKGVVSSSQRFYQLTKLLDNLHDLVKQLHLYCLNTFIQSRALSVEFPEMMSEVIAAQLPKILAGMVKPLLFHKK

SMILES	Potency [1]	Potency [2]	Potency [3]	Potency [4]	Potency [5]	Potency [6]	Potency [7]	Potency [8]	outcome [9]	Potency [10]
O=C=Nc1ccc(Cl)c(Cl)c1	inactive	inactive	23.9 µM (active)	inactive	inactive	–	–	–	–	–
Cc1cccc(N(C)C(=S)Oc2ccc3c(c2)CCC3)c1	inactive	inactive	inactive	inactive	inactive	inactive	–	–	–	–
Nc1ccc(N=Nc2ccccc2)c(N)c1	26.7 µM (active)	–	inactive	–	inactive	–	47.5 µM (active)	inactive	inactive	inactive
CCOc1ccccc1O[C@H](c1ccccc1)[C@H]1CNCCO1	inactive	–	–	inactive	inactive	inactive	inactive	inactive	–	–
CCOC(=O)c1ccc(I)cc1	inactive	–	–	inactive	inactive	inactive	inactive	inactive	inactive	inactive
Cc1c(C)c2c(c(C)c1OC(=O)CCC(=O)OCCO)CC[C@@](C)(CCC[C@H](C)CCC[C@H](C)CCCC(C)C)O2	inactive	–	–	inactive	inactive	inactive	26.6 µM (active)	–	inactive	inactive
C=C(C)[C@@H]1CCC2=CCC[C@@H](C)[C@]2(C)C1	inactive	–	–	inactive	inactive	inactive	inactive	–	inactive	inactive
Cc1ccc(Cl)c(Nc2ccccc2C(=O)O)c1Cl	inactive	inactive	inactive	inactive	–	inactive	–	–	inactive	inactive
CCCCCCCCCI	inactive	–	inactive	–	inactive	inactive	inactive	inactive	inactive	inactive
CN1C(=O)OC(C)(C)C1=O	inactive	–	inactive	inactive	inactive	inactive	inactive	inactive	inactive	inactive
O=C(O)c1ccc(OCCCOc2ccc(C(=O)O)cc2)cc1	inactive	–	inactive	inactive	inactive	inactive	inactive	inactive	inactive	inactive
CCC(C)COC(C)=O (configuration not stated)	inactive	–	inactive	inactive	inactive	inactive	inactive	inactive	–	–
CCCCN(CCN(CCCC)C(=O)N1CCOCC1)C(=O)N1CCOCC1	inactive	inactive	29.8 µM (active)	inactive	–	inactive	–	–	inactive	inactive
CC(=O)Nc1cc(S(=O)(=O)O)cc2cc(S(=O)(=O)O)c(N=Nc3ccccc3)c(O)c12	17.2 µM (active)	–	inactive	inactive	inactive	inactive	inactive	inactive	inactive	inactive
CCCCC(CC)COP(=O)(O)O (configuration not stated)	inactive	inactive	inactive	inactive	inactive	inactive	–	–	–	–
CC(C)=CC(=O)C=C(C)C	inactive	inactive	inactive	inactive	inactive	inactive	–	–	inactive	inactive
NNC(=O)CP(=O)(c1ccccc1)c1ccccc1	inactive	–	inactive	inactive	inactive	inactive	inactive	inactive	inactive	inactive
CCOc1cccc(-n2cc(C(=O)N3CCN(c4cc(C(=O)O)c5ccccc5c4)CC3)nc2-c2ccc(C)cc2)c1	inactive	inactive	–	inactive	–	–	–	–	–	–
CN1C(=O)c2ccccc2C1=O	inactive	1.09 µM (active)	–	inactive	inactive	inactive	–	–	inactive	inactive
CC/C=C1/OC(=O)c2ccccc21	inactive	inactive	–	inactive	inactive	–	–	inactive	inactive	inactive
OC[C@H]1O[C@@H](n2cnc3c(=S)nc[nH]c32)[C@H](O)[C@@H]1O	inactive	inactive	–	–	inactive	–	–	–	inactive	inactive
Cc1[nH]cnc1CN1CCc2c(c3ccccc3n2C)C1=O	inactive	–	inactive	inactive	inactive	inactive	inactive	inactive	–	–
C/C=C\C/C=C/CCCCCCCCOC(C)=O	inactive	inactive	–	inactive	inactive	inactive	–	–	inactive	inactive
O=C(O)CCCCCCCCCCCBr	inactive	inactive	–	inactive	–	–	–	inactive	inactive	inactive
C[C@]12CC[C@@H]3c4ccc(O)cc4CC[C@H]3[C@@H]1CC[C@@H]2OC(=O)CCC1CCCC1	inactive	inactive	–	inactive	inactive	inactive	–	–	inactive	inactive
c1csc(SSc2cccs2)c1	inactive	–	9.69 µM (active)	inactive	inactive	–	8.63 µM (active)	9.69 µM (active)	–	–

SMILES	Potency [1]	Potency [2]	Potency [3]	Potency [4]	Potency [5]	Potency [6]	Potency [7]	Potency [8]	outcome [9]	Potency [10]
O=C1Cc2ccccc2N1c1c(Cl)cccc1Cl	inactive	inactive	–	inactive	inactive	–	–	–	–	–
N#[N+]c1ccc2c(S(=O)(=O)[O-])cccc2c1O	43.3 µM (active)	inactive	inactive	inactive	inactive	inactive	–	–	inactive	inactive
CCC1CO1 (configuration not stated)	inactive	–	inactive	inactive	inactive	inactive	inactive	inactive	–	–
CC[C@]1(O)C[C@H]2CN(CCc3c([nH]c4ccccc34)[C@@](C(=O)OC)(c3cc4c(cc3OC)N(C=O)[C@H]3[C@@](O)(C(=O)OC)[C@H](OC(C)=O)[C@]5(CC)C=CCN6CC[C@]43[C@@H]65)C2)C1	inactive	inactive	–	inactive	inactive	–	–	–	inactive	inactive
CCC1(CO)COCOC1	inactive	inactive	inactive	inactive	inactive	inactive	–	–	inactive	inactive
CC1(C)[C@@H](OC(=O)CCC(=O)O)CC[C@]2(C)[C@H]3C(=O)C=C4[C@@H]5C[C@@](C)(C(=O)O)CC[C@]5(C)CC[C@@]4(C)[C@]3(C)CC[C@@H]12	inactive	–	inactive	–	inactive	inactive	inactive	–	inactive	inactive
COc1ccccc1N1CCN(CC(O)COc2cccc3ccccc23)CC1 (configuration not stated)	inactive	inactive	33.5 µM (active)	inactive	inactive	inactive	–	–	–	–
CC1(C)O[C@@H]2C[C@H]3[C@@H]4C[C@H](F)C5=CC(=O)C=C[C@]5(C)[C@H]4[C@@H](O)C[C@]3(C)[C@]2(C(=O)CO)O1	inactive	–	inactive	inactive	–	inactive	inactive	inactive	–	–
Oc1ccc(Cl)c2cccnc12	inactive	inactive	–	inactive	inactive	inactive	–	–	inactive	inactive
O=C(Cn1ccnc1[N+](=O)[O-])NCCO	inactive	–	inactive	inactive	inactive	inactive	inactive	inactive	inactive	inactive
COC(=O)[C@H]1[C@H]2C[C@@H]3c4[nH]c5cc(OC)ccc5c4CCN3C[C@H]2C[C@@H](OC(=O)/C=C/c2ccc(O)c(OC)c2)[C@@H]1OC	inactive	inactive	–	inactive	–	inactive	–	–	inactive	inactive
CC(=O)OCCN(CCOC(C)=O)c1ccc(N=Nc2ccc([N+](=O)[O-])cc2C#N)cc1	54.5 µM (active)	–	–	inactive	inactive	inactive	inactive	inactive	inactive	inactive
CC(=O)OCC(=O)NCCCOc1cccc(CN2CCCCC2)c1	inactive	inactive	inactive	inactive	inactive	inactive	–	–	–	–
CC(CN(C)C)C(C)(O)Cc1ccc(Cl)cc1 (configuration not stated)	inactive	–	16.8 µM (active)	–	inactive	inactive	inactive	inactive	inactive	inactive
C[C@@H]1CC(=O)NN=C1c1ccc(NN=C(C#N)C#N)cc1	26.6 µM (active)	–	inactive	inactive	inactive	inactive	–	inactive	inactive	inactive
Cc1ccc(OC(=O)c2ccccc2O)cc1	inactive	–	–	inactive	inactive	inactive	–	inactive	inactive	inactive
C=CC(C)(CCC=C(C)C)OC(=O)CC(C)C (configuration not stated)	inactive	–	inactive	inactive	inactive	inactive	–	inactive	inactive	inactive
CCN(CC)CCNC(=O)COc1ccc(OC)cc1	inactive	–	inactive	inactive	inactive	inactive	–	inactive	inactive	inactive
CC(C)C[C@H](NC(=O)[C@H](CCc1ccccc1)NC(=O)CN1CCOCC1)C(=O)N[C@@H](Cc1ccccc1)C(=O)N[C@@H](CC(C)C)C(=O)[C@@]1(C)CO1	inactive	–	–	inactive	inactive	inactive	–	inactive	inactive	inactive
C[C@]1(Cn2ccnn2)[C@H](C(=O)O)N2C(=O)C[C@H]2S1(=O)=O	inactive	–	inactive	–	inactive	inactive	–	inactive	inactive	inactive
NCCNCCO	inactive	–	inactive	inactive	inactive	inactive	–	inactive	inactive	inactive
OC(CCN1CCCC1)(c1ccccc1)C1CCCCC1 (configuration not stated)	inactive	–	inactive	inactive	inactive	inactive	–	inactive	inactive	inactive
CC(=O)NC1(c2cccc(F)c2)CCN(CC[C@@]2(c3ccc(Cl)c(Cl)c3)CN(c3ccccc3)C(=O)CO2)CC1	inactive	–	21.7 µM (active)	inactive	–	inactive	–	38.7 µM (active)	inactive	inactive
O=C=Nc1cccc(C(F)(F)F)c1	inactive	–	–	inactive	inactive	inactive	–	inactive	inactive	inactive
CC(C)COCC(CN(Cc1ccccc1)c1ccccc1)N1CCCC1 (configuration not stated)	inactive	–	–	–	–	–	29.8 µM (active)	–	inactive	inactive
CCOC(=O)[C@H](CCc1ccccc1)N[C@@H](C)C(=O)N(CC(=O)O)C1Cc2ccccc2C1	inactive	–	–	inactive	inactive	inactive	–	6.68 µM (active)	inactive	inactive

— PubChem BioAssay (Tox21)
